Measured values taken from PubChem BioAssay AID1159580 (chemical genetic matrix, 2015).
The campaign covered roughly 5,500 compounds. About 2,000 (36%) were called active. Not shown: some 18% with an inconclusive outcome. No stated cut-off is given here; in the data, active means normalized growth mostly below about 0.91 (no sharp cut-off); inconclusive means no clear call, values can overlap the other calls; inactive means mostly above about 0.92. Some of the results follow.

Assay: chemical genetic growth profiling, strain panel (AID 1159580);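 further: tested at 20 µM; growth read once vehicle control cultures reached saturation at 30 °C; 1 = growth at the plate median or of vehicle wells; lower values mean less growth of the strain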
Conditions: growth OD

Measured: normalized growth

CNC[C@H](O)c1cccc(O)c1
inactive: S. cerevisiae deletion strains, locus YKL009W, strain mrt4, hits give low values 1 | S. cerevisiae deletion strains, locus YKL068W, hits give low values 1.01 | S. cerevisiae deletion strains, locus YKL085W, strain MDH1 (second series), hits give low values 1.01 | S. cerevisiae deletion strains, locus YKL085W, strain MDH1, hits give low values 1.01 | S. cerevisiae deletion strains, locus YKL160W, strain elf1, hits give low values 0.963 | S. cerevisiae deletion strains, locus YKL190W, strain CNB1, hits give low values 1 | S. cerevisiae deletion strains, locus YKR001C, strain vps1, hits give low values 1.02 | S. cerevisiae deletion strains, locus YKR026C, strain gcn3, hits give low values 0.99 | S. cerevisiae deletion strains, locus YKR091W, strain srl3, hits give low values 0.962 | S. cerevisiae deletion strains, locus YLL001W, strain dnm1, hits give low values 0.962 | S. cerevisiae deletion strains, locus YLL026W, hits give low values 0.977 | S. cerevisiae deletion strains, locus YLL041C, strain sdh2, hits give low values 0.985 | S. cerevisiae deletion strains, locus YLR027C, strain aat2, hits give low values 0.974 | S. cerevisiae deletion strains, locus YLR039C, strain RIC1, hits give low values 1.03 | S. cerevisiae deletion strains, locus YLR058C, strain SHM2, hits give low values 1.01 | S. cerevisiae deletion strains, locus YLR102C, strain apc9, hits give low values 1.01 | S. cerevisiae deletion strains, locus YLR113W, strain HOG1, hits give low values 1 | S. cerevisiae deletion strains, locus YLR221C, strain rsa3, hits give low values 0.987 | S. cerevisiae deletion strains, locus YLR258W, strain gsy2, hits give low values 0.986 | S. cerevisiae deletion strains, locus YLR262C, strain YPT6 (second series), hits give low values 0.969 | S. cerevisiae deletion strains, locus YLR262C, strain YPT6, hits give low values 1.03 | S. cerevisiae deletion strains, locus YLR268W, strain sec22, hits give low values 1.02 | S. cerevisiae deletion strains, locus YLR320W, strain mms22, hits give low values 0.964 | S. cerevisiae deletion strains, locus YLR330W, strain CHS5, hits give low values 1.01 | S. cerevisiae deletion strains, locus YLR342W, strain FKS1 (second series), hits give low values 0.994 | S. cerevisiae deletion strains, locus YLR342W, strain FKS1, hits give low values 0.963 | S. cerevisiae deletion strains, locus YLR357W, strain rsc2, hits give low values 0.906 | S. cerevisiae deletion strains, locus YLR370C, strain arc18, hits give low values 0.991 | S. cerevisiae deletion strains, locus YLR371W, strain rom2, hits give low values 1.01 | S. cerevisiae deletion strains, locus YLR384C, strain iki3, hits give low values 0.979 | S. cerevisiae deletion strains, locus YLR418C, strain cdc73, hits give low values 1.02 | S. cerevisiae deletion strains, locus YML016C, strain PPZ1, hits give low values 1.01 | S. cerevisiae deletion strains, locus YML032C, strain rad52, hits give low values 1.02 | S. cerevisiae deletion strains, locus YML120C, strain ndi1, hits give low values 0.979 | S. cerevisiae deletion strains, locus YML124C, strain tub3, hits give low values 1.02 | S. cerevisiae deletion strains, locus YMR058W, strain fet3, hits give low values 0.971 | S. cerevisiae deletion strains, locus YMR078C, strain ctf18, hits give low values 1.01 | S. cerevisiae deletion strains, locus YMR125W, strain sto1, hits give low values 0.995 | S. cerevisiae deletion strains, locus YMR129W, hits give low values 0.988 | S. cerevisiae deletion strains, locus YMR205C, strain PFK2, hits give low values 0.965 | S. cerevisiae deletion strains, locus YMR223W, strain ubp8, hits give low values 1.01 | S. cerevisiae deletion strains, locus YMR231W, strain pep5, hits give low values 0.982 | S. cerevisiae deletion strains, locus YMR263W, strain SAP30, hits give low values 1.01 | S. cerevisiae deletion strains, locus YMR307W, strain GAS1, hits give low values 1.02 | S. cerevisiae deletion strains, locus YNL067W, strain RPL9B, hits give low values 1 | S. cerevisiae deletion strains, locus YNL071W, strain lat1, hits give low values 0.998 | S. cerevisiae deletion strains, locus YNL128W, strain TEP1, hits give low values 1.01 | S. cerevisiae deletion strains, locus YNL153C, strain GIM3, hits give low values 1.01 | S. cerevisiae deletion strains, locus YNL183C, strain NPR1, hits give low values 0.975 | S. cerevisiae deletion strains, locus YNL209W, strain ssb2, hits give low values 0.991 | S. cerevisiae deletion strains, locus YNL233W, strain BNI4, hits give low values 1.01 | S. cerevisiae deletion strains, locus YNL248C, strain rpa49, hits give low values 0.988 | S. cerevisiae deletion strains, locus YNL250W, strain rad50, hits give low values 1.02 | S. cerevisiae deletion strains, locus YNL271C, strain bni1, hits give low values 1.02 | S. cerevisiae deletion strains, locus YNL298W, strain CLA4, hits give low values 1.03 | S. cerevisiae deletion strains, locus YNL307C, strain MCK1, hits give low values 1.02 | S. cerevisiae deletion strains, locus YNL322C, strain KRE1 (second series), hits give low values 0.976 | S. cerevisiae deletion strains, locus YNL322C, strain KRE1, hits give low values 1 | S. cerevisiae deletion strains, locus YNR049C, strain mso1, hits give low values 0.993 | S. cerevisiae deletion strains, locus YNR052C, strain pop2, hits give low values 1.02 | S. cerevisiae deletion strains, locus YOL006C, strain TOP1, hits give low values 1.05 | S. cerevisiae deletion strains, locus YOL012C, strain htz1 0.81 | S. cerevisiae deletion strains, locus YOL147C, strain pex11, hits give low values 1.02 | S. cerevisiae deletion strains, locus YOR001W, strain rrp6, hits give low values 0.977 | S. cerevisiae deletion strains, locus YOR061W, strain CKA2, hits give low values 1.01 | S. cerevisiae deletion strains, locus YOR069W, strain VPS5, hits give low values 1.01 | S. cerevisiae deletion strains, locus YOR070C, strain gyp1, hits give low values 0.994 | S. cerevisiae deletion strains, locus YOR080W, strain dia2, hits give low values 0.98 | S. cerevisiae deletion strains, locus YOR083W, strain WHI5, hits give low values 0.953 | S. cerevisiae deletion strains, locus YOR106W, strain vam3, hits give low values 0.98 | S. cerevisiae deletion strains, locus YOR136W, strain idh2, hits give low values 1.02 | S. cerevisiae deletion strains, locus YOR144C, strain elg1, hits give low values 1.01 | S. cerevisiae deletion strains, locus YOR184W, strain ser1, hits give low values 1.04 | S. cerevisiae deletion strains, locus YOR231W, strain MKK1, hits give low values 1 | S. cerevisiae deletion strains, locus YOR265W, strain rbl2, hits give low values 0.989 | S. cerevisiae deletion strains, locus YOR270C, strain vph1, hits give low values 1 | S. cerevisiae deletion strains, locus YOR290C, strain snf2, hits give low values 0.993 | S. cerevisiae deletion strains, locus YOR316C, strain cot1, hits give low values 1.02 | S. cerevisiae deletion strains, locus YPL051W, strain arl3, hits give low values 0.973 | S. cerevisiae deletion strains, locus YPL055C, strain LGE1, hits give low values 1.01 | S. cerevisiae deletion strains, locus YPL078C, strain atp4, hits give low values 0.966 | S. cerevisiae deletion strains, locus YPL106C, strain sse1, hits give low values 0.95 | S. cerevisiae deletion strains, locus YPL240C, strain hsp82, hits give low values 0.982 | S. cerevisiae deletion strains, locus YPL241C, strain CIN2, hits give low values 1.01 | S. cerevisiae deletion strains, locus YPL256C, strain CLN2, hits give low values 1.01 | S. cerevisiae deletion strains, locus YPR119W, strain clb2, hits give low values 1.01 | S. cerevisiae deletion strains, locus YPR141C, strain kar3, hits give low values 1.02 | S. cerevisiae deletion strains, locus YPR163C, strain tif3, hits give low values 1.02 | S. cerevisiae deletion strains, locus YPR167C, strain met16, hits give low values 1.02 | S. cerevisiae deletion strains, strain wtn01, hits give low values 1.01 | S. cerevisiae strains, strain wild type, hits give low values 1.01
